Among the data in ChEMBL document CHEMBL1961873, “Compounds: GSK PKIS; Assays: Nanosyn kinase panel” (2012) are inhibition values, retold here.

Experiment [1] deals with T1, Muscle, skeletal receptor tyrosine-protein kinase (Homo sapiens) (UniProt O15146).
T1 sequence (whole entry): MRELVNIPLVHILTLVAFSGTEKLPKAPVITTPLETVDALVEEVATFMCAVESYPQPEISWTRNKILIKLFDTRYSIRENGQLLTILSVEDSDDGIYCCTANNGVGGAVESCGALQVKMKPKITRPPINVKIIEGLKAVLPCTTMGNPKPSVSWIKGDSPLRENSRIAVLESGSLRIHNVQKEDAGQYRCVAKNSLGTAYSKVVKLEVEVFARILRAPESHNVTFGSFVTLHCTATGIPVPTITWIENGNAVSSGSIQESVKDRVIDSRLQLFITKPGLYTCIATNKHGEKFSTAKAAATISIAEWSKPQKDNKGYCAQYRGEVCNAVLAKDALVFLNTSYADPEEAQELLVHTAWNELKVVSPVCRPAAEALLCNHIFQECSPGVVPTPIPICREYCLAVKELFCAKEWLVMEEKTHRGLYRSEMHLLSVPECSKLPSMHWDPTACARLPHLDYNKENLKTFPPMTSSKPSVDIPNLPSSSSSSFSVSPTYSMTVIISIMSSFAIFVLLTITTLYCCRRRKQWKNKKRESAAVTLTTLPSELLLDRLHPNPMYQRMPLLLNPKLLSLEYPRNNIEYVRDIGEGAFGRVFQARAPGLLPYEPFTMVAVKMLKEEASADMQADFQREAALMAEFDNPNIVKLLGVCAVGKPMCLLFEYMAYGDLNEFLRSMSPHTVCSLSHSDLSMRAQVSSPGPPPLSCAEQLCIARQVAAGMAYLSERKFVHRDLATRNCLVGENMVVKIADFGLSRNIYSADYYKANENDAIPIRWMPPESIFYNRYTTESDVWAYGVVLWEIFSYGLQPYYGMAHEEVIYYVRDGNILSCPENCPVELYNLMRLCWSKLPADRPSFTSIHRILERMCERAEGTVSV
As to conditions: at 1 µM.

The target of experiment [2] is Platelet-derived growth factor receptor alpha (Homo sapiens) (UniProt P16234). As to conditions: at 0.1 µM.
Platelet-derived growth factor receptor alpha (Homo sapiens), sequence (P16234 whole entry): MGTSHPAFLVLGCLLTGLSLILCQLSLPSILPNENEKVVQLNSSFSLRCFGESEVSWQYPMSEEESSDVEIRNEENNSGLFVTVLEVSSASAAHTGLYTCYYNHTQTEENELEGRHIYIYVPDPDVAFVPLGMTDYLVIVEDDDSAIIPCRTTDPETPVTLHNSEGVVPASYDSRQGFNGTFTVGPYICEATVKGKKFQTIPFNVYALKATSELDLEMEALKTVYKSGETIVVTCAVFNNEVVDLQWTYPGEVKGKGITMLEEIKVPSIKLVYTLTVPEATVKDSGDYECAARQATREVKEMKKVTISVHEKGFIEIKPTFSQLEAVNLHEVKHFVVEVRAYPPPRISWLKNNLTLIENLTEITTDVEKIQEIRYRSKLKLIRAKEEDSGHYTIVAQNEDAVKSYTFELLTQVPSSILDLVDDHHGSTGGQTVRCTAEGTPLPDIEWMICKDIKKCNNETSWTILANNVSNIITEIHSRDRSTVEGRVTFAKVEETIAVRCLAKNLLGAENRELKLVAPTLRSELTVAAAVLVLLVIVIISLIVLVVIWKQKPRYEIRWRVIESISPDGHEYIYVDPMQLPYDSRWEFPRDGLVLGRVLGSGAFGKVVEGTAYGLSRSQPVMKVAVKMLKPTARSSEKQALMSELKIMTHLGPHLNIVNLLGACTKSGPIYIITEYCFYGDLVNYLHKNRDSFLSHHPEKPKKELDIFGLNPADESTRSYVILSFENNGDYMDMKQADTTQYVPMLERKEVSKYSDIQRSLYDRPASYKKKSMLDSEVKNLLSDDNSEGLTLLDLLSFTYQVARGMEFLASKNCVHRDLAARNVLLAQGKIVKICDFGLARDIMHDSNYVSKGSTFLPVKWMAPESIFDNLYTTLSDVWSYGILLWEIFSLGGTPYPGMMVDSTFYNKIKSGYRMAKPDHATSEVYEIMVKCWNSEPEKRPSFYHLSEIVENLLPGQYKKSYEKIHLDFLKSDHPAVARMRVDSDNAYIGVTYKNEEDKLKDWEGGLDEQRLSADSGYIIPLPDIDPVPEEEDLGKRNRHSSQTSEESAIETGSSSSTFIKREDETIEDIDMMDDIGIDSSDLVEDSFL
Experiment [3] shares this target. As to conditions: at 1 µM.
For experiment [4], the system named is Platelet-derived growth factor receptor alpha (Homo sapiens), P16234 [D842V]. Particulars: at 0.1 µM.
Experiment [5] shares this test system. Particulars: at 1 µM.
For experiment [6], the system named is Platelet-derived growth factor receptor alpha (Homo sapiens), P16234 [T674I]. As to conditions: at 0.1 µM.
The test system is the same in experiment [7]. As to conditions: at 1 µM.
Experiment [8] has as its system Platelet-derived growth factor receptor alpha (Homo sapiens), P16234 [V561D]. As to conditions: at 0.1 µM.
For experiment [9] the test system is unchanged. Particulars: at 1 µM.
Experiment [10] concerns the target Platelet-derived growth factor receptor beta (Homo sapiens) (UniProt P09619). As to conditions: at 0.1 µM.
The target is the same in experiment [11]. Particulars: at 1 µM.
Experiment [12] has as its target Tyrosine-protein kinase FRK (Homo sapiens) (UniProt P42685). Particulars: at 0.1 µM.
Experiment [13] shares this target. Particulars: at 1 µM.
The target of experiment [14] is Protein-tyrosine kinase 2-beta (Homo sapiens) (UniProt Q14289). Particulars: at 0.1 µM.
Experiment [15] has the same target. Particulars: at 1 µM.
In experiment [16] the target is Proto-oncogene tyrosine-protein kinase receptor Ret (Homo sapiens) (UniProt P07949). As to conditions: at 0.1 µM.
Proto-oncogene tyrosine-protein kinase receptor Ret (Homo sapiens), sequence (P07949 whole entry): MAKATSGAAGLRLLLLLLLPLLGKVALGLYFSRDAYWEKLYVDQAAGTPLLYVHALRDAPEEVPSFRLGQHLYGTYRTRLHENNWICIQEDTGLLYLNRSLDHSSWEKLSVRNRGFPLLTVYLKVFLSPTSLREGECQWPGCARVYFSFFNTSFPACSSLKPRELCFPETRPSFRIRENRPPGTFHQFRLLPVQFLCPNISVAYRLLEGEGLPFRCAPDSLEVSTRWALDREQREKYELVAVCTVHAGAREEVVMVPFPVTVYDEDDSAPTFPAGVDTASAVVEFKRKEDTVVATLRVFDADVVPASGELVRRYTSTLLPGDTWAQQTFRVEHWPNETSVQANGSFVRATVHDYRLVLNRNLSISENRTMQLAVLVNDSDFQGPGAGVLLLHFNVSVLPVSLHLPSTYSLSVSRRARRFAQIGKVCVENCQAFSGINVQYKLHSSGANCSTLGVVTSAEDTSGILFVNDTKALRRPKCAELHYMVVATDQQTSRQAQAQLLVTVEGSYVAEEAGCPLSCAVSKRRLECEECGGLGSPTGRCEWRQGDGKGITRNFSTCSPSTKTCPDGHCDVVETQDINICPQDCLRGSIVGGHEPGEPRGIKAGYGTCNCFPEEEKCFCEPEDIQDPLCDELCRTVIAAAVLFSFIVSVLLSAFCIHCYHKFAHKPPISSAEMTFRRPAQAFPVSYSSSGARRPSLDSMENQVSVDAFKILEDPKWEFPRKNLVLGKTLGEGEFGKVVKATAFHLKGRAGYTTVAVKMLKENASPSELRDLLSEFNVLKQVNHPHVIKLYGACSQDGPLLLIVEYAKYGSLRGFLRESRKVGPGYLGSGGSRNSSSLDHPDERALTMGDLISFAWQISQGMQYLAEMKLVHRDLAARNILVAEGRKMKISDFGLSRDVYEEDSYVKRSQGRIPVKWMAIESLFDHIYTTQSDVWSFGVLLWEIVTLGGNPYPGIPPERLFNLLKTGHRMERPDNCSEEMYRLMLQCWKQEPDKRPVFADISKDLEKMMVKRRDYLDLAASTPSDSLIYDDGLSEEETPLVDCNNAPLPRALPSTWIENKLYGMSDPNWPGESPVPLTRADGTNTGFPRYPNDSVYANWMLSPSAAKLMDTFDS
Experiment [17] shares this target. Particulars: at 1 µM.
Experiment [18] has as its system Proto-oncogene tyrosine-protein kinase receptor Ret (Homo sapiens), P07949 [V804L]. Particulars: at 0.1 µM.
For experiment [19] the test system is unchanged. As to conditions: at 1 µM.
For experiment [20], the system named is Proto-oncogene tyrosine-protein kinase receptor Ret (Homo sapiens), P07949 [Y791F]. As to conditions: at 0.1 µM.

Proto-oncogene tyrosine-protein kinase receptor Ret (Homo sapiens), P07949 [V804L], sequence (P07949 whole entry V804L): as the sequence (P07949 whole entry) above, with V804L counted along it
Tyrosine-protein kinase FRK (Homo sapiens), sequence (P42685 whole entry): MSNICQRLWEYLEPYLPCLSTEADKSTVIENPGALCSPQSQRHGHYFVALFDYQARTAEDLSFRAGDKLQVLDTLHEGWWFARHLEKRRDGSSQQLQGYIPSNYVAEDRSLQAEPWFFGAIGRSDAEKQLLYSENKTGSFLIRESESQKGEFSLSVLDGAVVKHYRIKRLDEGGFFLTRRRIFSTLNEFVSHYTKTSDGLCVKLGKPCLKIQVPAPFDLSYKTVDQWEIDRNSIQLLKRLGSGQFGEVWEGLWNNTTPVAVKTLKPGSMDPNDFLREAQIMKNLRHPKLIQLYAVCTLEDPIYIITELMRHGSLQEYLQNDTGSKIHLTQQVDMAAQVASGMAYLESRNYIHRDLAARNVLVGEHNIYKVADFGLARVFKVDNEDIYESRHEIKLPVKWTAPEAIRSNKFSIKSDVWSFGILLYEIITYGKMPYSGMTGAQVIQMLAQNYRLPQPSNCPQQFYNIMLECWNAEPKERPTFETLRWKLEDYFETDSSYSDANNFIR
Platelet-derived growth factor receptor alpha (Homo sapiens), P16234 [V561D], sequence (P16234 whole entry V561D): as the sequence (P16234 whole entry) above, with V561D counted along it

Take `CC1=C(C(=O)Nc2ccc3[nH]nc(C)c3c2)C(c2ccc(C(F)(F)F)cc2)CC(=O)N1` (stereo not given): the inhibition in experiment [1] is 23.7%; in experiment [2], 7.08%; in [3], 19.3%; in experiment [4], 2.09%; in [5], 6.76%; in experiment [6], 2.02%. The inhibition is 1.41% in [7]; -0.51% in experiment [8]; 8.12% in [9]; 8.62% in experiment [10]; 12.2% in experiment [11]; 1.26% in experiment [12]. In addition, the inhibition in [13] is 6.47%; in experiment [14], 10.8%; in experiment [15] it was 5.14%; in experiment [16], 7.82%; in [17], 44.2%; in experiment [18], 12.2%. In addition, the inhibition in [19] worked out at 42.2%; in [20], 10.5%.
With `COc1ccccc1-c1cc(/C=C2\C(=O)Nc3ncc(Br)cc32)cc(Br)c1O`, the inhibition stood at 5.9% in experiment [1]; 11.6% in [2]; 16.9% in [3]; 2.43% in experiment [4]; 5.41% in experiment [5]; 8.02% in [6]. Further, the inhibition was 8.24% in experiment [7]; 2.82% in experiment [8]; 15.2% in experiment [9]; 6.48% in experiment [10]; 11.6% in experiment [11]; 0.6% in [12]. For the same molecule, the inhibition was determined as 2.12% in [13]; 15.6% in experiment [14]; 39.1% in [15]; 2.23% in [16]; 11.1% in experiment [17]; 9.25% in [18]. In addition, the figures for the inhibition in experiment [19] and in [20] were 12% and 12.6%, respectively.
Turning to `CC1(C)CC(n2cnc(-c3ccc(F)cc3)c2-c2ccnc(N)n2)CC(C)(C)N1`, the inhibition in [1] came to 5.42%; in [2], 3.29%; in [3], 5.34%; in experiment [4], 1.19%; in experiment [5], 0.18%; in experiment [6], 2.4%. In addition, the inhibition is 4.71% in experiment [7]; -0.6% in [8]; 3.08% in experiment [9]; 5.64% in experiment [10]; 5.35% in [11]; 0.92% in experiment [12]. The inhibition was 1.66% in experiment [13]; 4.26% in [14]; 3.23% in experiment [15]; -0.92% in experiment [16]; -0.44% in experiment [17]; 2.21% in experiment [18]. The inhibition came to 2.81% in experiment [19] and 1.42% in experiment [20].
For `NC(=O)c1ccc2c(-c3ccnc(NCCCO)n3)c(-c3ccc(F)cc3)nn2c1`, the inhibition in experiment [1] is 2.08%; in [2], 5.5%; in experiment [3] it was 16.9%; in experiment [4] it was 4.25%; in [5], 8.75%; in experiment [6], 6.06%. Further, the inhibition in experiment [7] is 6.59%; in experiment [8], 4.18%; in experiment [9], 14.3%; in [10], 4.83%; in experiment [11], 18.2%; in experiment [12] it was 4.1%. The inhibition in experiment [13] amounted to 3.97%; in [14] it was 17.1%; in experiment [15], 12.2%; in [16], 5.55%; in experiment [17] it was 16.6%; in experiment [18], 1.73%. Also, the inhibition in [19] is 4.71%; in experiment [20], 6.62%.
On to `CS(=O)(=O)CCNCc1ccc(-c2ccc3ncnc(Nc4ccc(OCc5ccccc5)cc4)c3c2)o1`, for which the inhibition in experiment [1] was 1.04%; in [2] it was 4.6%; in experiment [3], 10.4%; in [4], 3.6%; in [5], 3.61%; in experiment [6], 3.14%. The inhibition in [7] amounted to 4.61%; in experiment [8] it was 5.39%; in experiment [9], 7.8%; in experiment [10], 3%; in experiment [11], 4.72%; in experiment [12], 0.38%. Moreover, the inhibition turned out to be 0.96% in [13]; 7.76% in [14]; 6.51% in experiment [15]; 2.99% in [16]; 9.8% in experiment [17]; 3.01% in experiment [18]. Further, the inhibition was 11.9% in experiment [19] and 3.34% in experiment [20].
As for `O=C1Nc2ccccc2/C1=C1\CCc2cc(O)ccc21`, the inhibition in experiment [1] was determined as 32.1%; in experiment [2], 23%; in [3], 63.2%; in [4] it was 7.24%; in experiment [5] it was 34.7%; in [6] it was 45.7%. In addition, the inhibition in experiment [7] stood at 97.7%; in [8] it was 32.4%; in [9] it was 64.8%; in [10], 11.3%; in experiment [11] it was 47.9%; in experiment [12], 2.6%. In addition, the inhibition in [13] was 3.64%; in experiment [14], 18.3%; in experiment [15], 44%; in experiment [16], 23%; in experiment [17], 66.3%; in experiment [18] it was 36.1%. The inhibition in [19] was found to be 73.6%; in experiment [20], 25.8%.
Take `COC(=O)Nc1nc2ccc(Oc3ccc(NC(=O)Nc4cc(C(F)(F)F)ccc4F)cc3)cc2s1`: the inhibition in experiment [1] stood at 85.6%; in experiment [2], 70.3%; in experiment [3] it was 83.5%; in [4], 5.8%; in experiment [5], 22.8%; in [6], 41.6%. The inhibition amounted to 92% in [7]; 74.8% in experiment [8]; 93.7% in [9]; 20.2% in experiment [10]; 55.9% in [11]; 0.62% in experiment [12]. Besides, the inhibition worked out at 4.14% in experiment [13]; 1.98% in [14]; 6.74% in experiment [15]; 86.7% in experiment [16]; 88.4% in experiment [17]; 67.3% in [18]. Also, the inhibition in experiment [19] came out at 84.6%; in experiment [20], 78.9%.
